Results as given in the supplement of paper PMC11732987, “Enantioselective OTUD7B fragment discovery through chemoproteomics screening and high-throughput optimisation” (Communications Chemistry, 2025).

Tests used:
Experiment in all cases: log2 ratio of Biotin-Ahx-Ub-VS probe labelling (fragment/DMSO); higher = less target engagement (more negative = stronger competition), active = hit call of the paper (q ≤ 0.05, log2 ratio ≤ -1)
Conditions in all cases: compound concentration: 200 uM; treatment time: 3 h
USP34 = USP34 (UniProt Q70CQ2)
USP34, sequence (Q70CQ2 whole entry, the tested form may be a part): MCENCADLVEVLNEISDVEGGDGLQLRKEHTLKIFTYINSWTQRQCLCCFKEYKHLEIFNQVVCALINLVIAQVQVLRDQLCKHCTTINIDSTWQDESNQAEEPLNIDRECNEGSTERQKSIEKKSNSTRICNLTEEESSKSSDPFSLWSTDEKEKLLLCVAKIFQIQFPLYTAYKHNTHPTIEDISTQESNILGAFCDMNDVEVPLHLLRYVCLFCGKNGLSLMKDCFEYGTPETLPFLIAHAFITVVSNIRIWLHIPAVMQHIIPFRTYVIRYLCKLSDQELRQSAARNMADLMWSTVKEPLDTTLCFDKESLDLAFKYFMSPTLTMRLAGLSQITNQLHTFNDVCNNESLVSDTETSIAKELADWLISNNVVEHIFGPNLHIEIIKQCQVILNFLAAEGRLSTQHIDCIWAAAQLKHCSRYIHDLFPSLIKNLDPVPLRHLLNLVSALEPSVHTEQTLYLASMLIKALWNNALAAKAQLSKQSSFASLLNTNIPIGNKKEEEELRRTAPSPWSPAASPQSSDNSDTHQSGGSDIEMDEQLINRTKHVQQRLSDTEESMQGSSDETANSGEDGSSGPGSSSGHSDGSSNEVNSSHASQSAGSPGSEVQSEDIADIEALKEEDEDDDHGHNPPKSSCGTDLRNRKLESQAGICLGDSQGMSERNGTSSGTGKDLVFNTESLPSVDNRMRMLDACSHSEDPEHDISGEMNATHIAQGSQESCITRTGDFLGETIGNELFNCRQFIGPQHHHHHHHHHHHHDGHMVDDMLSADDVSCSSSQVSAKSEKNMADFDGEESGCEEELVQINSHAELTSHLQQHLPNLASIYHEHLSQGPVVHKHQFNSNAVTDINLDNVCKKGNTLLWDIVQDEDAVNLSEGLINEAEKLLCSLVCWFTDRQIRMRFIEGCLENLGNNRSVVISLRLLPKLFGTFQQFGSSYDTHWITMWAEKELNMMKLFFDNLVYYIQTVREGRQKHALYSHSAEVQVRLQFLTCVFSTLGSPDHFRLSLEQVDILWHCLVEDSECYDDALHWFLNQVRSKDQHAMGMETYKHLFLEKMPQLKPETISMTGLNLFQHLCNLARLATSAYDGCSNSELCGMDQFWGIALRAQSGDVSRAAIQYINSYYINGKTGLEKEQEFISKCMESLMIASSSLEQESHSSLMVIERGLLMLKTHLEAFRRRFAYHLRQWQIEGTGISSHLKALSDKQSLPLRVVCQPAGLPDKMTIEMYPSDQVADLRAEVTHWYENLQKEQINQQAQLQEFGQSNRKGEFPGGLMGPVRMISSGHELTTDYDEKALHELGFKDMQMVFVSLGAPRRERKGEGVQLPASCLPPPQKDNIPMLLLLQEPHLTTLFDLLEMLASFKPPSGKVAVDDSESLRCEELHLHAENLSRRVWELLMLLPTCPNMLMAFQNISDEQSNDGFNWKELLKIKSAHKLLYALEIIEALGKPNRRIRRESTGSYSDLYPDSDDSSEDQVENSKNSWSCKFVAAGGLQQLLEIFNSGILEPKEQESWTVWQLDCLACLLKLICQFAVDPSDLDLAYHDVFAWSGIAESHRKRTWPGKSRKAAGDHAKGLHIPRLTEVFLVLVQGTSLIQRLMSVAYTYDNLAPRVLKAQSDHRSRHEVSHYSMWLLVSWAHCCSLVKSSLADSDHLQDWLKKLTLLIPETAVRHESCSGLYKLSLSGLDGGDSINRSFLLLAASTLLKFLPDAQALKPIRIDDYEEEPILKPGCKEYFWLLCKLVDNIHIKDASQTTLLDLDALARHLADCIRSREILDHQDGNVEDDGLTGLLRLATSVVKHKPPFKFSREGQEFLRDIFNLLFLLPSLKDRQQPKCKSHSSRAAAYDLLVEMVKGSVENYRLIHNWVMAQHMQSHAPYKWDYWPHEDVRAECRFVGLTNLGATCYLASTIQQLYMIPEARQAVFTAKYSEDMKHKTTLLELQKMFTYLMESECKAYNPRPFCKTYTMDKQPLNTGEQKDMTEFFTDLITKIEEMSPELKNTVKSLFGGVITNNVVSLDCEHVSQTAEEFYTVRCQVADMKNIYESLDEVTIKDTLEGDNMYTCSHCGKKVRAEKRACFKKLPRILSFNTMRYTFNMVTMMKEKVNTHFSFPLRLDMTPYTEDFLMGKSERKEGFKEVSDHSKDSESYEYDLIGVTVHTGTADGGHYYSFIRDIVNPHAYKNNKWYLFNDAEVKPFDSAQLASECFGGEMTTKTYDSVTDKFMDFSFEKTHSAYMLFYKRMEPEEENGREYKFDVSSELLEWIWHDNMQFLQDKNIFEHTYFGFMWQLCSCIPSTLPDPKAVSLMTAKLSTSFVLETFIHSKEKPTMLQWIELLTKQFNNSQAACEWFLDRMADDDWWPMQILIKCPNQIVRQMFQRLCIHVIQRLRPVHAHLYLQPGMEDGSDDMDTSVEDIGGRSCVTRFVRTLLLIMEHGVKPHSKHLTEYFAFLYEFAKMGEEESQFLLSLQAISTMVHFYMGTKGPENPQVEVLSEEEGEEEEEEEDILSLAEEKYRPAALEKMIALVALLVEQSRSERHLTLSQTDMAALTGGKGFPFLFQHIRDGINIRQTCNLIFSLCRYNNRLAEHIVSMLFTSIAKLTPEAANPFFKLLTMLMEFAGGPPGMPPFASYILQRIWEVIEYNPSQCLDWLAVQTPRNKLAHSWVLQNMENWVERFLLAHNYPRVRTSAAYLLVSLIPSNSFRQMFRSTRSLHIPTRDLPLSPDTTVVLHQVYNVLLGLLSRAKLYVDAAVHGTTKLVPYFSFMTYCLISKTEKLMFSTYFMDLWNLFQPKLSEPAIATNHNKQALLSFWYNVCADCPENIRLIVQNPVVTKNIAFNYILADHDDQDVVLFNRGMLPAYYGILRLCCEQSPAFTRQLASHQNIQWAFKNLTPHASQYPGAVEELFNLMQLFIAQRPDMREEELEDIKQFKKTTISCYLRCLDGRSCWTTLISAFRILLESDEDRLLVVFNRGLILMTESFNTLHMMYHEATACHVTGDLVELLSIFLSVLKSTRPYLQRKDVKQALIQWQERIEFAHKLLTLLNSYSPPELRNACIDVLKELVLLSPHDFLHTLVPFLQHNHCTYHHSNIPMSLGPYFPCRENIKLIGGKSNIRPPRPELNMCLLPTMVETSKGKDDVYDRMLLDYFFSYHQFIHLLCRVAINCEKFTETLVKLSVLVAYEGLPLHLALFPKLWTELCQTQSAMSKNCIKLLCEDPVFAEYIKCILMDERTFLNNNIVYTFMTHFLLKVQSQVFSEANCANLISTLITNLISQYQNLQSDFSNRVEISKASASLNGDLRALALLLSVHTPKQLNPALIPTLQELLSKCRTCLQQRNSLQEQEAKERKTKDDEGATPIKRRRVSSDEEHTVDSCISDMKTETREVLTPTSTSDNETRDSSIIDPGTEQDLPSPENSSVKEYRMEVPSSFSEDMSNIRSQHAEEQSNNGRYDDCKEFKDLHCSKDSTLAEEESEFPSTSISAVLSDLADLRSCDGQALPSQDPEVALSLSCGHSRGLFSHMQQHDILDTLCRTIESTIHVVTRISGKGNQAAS
Summary of the method: (§1)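 Each value is an average log2 ratio of fragment to vehicle, tested by unpaired t-test. The underlying Spectronaut label-free quantities were global-median-normalised, and only proteins with ≥2 unique peptides were included. Triplicate HEK293T lysate samples (495 µg) were exposed to fragment at 200 µM or vehicle for 3 h, then to Biotin-Ahx-Ub-VS at 0.5 µM final for 1 h, before NeutrAvidin enrichment of labelled DUBs, LysC and trypsin digestion, and diaPASEF LC-MS/MS.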

USP36 = molecular target: T1, USP36 (UniProt Q9P275)
T1 sequence (whole entry): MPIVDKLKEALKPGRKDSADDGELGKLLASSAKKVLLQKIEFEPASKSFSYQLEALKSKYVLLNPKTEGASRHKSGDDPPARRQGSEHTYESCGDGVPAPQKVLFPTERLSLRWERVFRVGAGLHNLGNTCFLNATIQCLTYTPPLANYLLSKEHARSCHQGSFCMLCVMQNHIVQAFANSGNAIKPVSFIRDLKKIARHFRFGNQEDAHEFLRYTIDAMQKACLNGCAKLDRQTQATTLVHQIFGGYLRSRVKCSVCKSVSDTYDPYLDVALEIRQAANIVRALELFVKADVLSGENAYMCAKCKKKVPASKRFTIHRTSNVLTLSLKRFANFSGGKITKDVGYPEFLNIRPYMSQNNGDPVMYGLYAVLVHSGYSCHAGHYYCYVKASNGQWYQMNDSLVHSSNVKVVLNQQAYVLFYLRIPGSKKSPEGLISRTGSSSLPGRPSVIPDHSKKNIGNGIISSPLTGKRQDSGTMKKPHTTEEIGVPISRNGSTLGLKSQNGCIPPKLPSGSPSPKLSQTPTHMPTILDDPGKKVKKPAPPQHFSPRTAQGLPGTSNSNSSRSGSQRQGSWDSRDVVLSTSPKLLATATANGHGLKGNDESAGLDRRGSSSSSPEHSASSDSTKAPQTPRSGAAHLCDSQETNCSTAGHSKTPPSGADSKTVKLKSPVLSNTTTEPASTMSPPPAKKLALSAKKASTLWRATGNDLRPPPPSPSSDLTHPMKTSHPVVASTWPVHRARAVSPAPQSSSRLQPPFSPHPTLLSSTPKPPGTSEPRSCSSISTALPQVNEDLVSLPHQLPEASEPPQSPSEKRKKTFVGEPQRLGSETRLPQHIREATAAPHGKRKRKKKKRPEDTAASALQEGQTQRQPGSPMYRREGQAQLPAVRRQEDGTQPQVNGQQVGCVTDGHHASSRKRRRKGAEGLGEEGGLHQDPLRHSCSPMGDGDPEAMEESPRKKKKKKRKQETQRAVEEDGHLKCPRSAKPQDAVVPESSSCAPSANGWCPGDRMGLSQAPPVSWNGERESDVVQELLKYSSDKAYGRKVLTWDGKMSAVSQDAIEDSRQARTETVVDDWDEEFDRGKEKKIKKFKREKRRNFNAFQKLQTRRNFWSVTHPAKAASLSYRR
Summary of the method: as §1

USP38 = molecular target: T2, USP38 (UniProt Q8NB14)
T2 sequence (whole entry): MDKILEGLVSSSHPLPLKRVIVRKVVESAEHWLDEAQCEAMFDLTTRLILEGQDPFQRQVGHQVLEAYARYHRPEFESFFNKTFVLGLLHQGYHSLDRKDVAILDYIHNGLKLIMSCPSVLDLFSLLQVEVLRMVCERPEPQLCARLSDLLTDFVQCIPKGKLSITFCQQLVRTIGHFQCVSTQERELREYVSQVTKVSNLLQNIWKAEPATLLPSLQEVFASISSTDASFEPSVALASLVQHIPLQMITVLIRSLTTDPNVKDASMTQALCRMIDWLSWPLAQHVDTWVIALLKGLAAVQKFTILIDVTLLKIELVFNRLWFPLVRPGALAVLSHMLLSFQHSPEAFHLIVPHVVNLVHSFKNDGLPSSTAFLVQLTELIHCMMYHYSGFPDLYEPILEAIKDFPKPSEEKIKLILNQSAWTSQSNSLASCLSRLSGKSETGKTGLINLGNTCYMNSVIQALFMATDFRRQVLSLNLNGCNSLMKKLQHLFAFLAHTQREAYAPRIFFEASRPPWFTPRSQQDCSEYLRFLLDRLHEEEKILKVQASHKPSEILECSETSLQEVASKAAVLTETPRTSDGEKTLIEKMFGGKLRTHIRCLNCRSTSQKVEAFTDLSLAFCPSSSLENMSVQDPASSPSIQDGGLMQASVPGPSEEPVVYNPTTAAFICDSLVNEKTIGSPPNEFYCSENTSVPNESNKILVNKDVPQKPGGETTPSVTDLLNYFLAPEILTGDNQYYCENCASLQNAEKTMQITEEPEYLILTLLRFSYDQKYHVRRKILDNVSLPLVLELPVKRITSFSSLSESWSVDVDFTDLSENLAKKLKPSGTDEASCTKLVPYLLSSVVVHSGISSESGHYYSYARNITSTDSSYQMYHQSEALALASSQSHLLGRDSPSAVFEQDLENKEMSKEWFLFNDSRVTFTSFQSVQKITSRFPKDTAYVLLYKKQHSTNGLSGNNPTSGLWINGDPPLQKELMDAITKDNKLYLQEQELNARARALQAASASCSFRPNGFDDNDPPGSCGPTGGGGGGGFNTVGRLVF
Summary of the method: as §1

USP39 = molecular target: T3, USP39 (UniProt Q53GS9)
T3 sequence (whole entry): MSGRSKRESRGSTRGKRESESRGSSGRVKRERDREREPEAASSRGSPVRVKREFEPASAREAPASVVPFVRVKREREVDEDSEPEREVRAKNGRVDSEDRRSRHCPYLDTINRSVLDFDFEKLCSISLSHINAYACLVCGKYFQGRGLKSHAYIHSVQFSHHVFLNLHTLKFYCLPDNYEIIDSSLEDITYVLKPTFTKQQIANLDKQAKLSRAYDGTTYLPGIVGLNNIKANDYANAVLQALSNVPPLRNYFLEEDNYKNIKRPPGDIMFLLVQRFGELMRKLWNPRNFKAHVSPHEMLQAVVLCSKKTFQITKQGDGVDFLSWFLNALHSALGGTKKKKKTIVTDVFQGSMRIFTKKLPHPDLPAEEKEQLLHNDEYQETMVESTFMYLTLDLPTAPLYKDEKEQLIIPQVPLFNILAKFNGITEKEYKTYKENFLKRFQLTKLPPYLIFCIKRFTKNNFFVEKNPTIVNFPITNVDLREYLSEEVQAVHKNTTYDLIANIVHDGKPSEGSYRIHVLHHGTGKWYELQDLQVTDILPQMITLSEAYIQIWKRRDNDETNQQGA
Summary of the method: as §1

USP4 = molecular target: T4, USP4 (UniProt Q13107)
T4 sequence (whole entry): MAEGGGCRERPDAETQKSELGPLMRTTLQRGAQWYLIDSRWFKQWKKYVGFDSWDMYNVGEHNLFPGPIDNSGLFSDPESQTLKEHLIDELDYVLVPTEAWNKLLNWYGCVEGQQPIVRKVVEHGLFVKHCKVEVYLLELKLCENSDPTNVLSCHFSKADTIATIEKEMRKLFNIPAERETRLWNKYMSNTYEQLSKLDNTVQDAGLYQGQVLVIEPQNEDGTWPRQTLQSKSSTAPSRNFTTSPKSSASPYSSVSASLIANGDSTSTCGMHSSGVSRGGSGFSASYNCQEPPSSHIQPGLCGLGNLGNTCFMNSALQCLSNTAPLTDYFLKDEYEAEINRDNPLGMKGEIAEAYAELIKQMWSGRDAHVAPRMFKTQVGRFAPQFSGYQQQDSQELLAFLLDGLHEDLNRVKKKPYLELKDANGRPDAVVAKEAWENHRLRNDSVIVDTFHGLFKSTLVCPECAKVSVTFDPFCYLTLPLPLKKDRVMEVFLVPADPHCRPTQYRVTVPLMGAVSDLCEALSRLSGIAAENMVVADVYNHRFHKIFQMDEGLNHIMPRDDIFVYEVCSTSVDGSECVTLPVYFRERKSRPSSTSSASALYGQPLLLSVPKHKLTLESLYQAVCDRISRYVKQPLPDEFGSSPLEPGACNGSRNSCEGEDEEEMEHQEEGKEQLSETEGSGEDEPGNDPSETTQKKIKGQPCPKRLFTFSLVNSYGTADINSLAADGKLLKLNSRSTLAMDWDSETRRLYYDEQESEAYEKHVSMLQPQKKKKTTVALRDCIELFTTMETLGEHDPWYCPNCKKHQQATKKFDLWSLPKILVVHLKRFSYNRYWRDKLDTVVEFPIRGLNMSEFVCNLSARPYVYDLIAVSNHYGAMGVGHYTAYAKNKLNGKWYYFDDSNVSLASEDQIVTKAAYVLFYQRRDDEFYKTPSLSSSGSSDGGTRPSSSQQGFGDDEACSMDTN
Summary of the method: as §1

Measured: log2 ratio of Biotin-Ahx-Ub-VS probe labelling

O=C(CCl)NC(Cn1ccccc1=O)c1ccccc1 (stereo not given)
inactive: USP34 -0.106 | USP36 0.132 | USP38 -0.000312 | USP39 -0.0137 | USP4 -0.127
